Giardia FBPA inh = qHTS Assay for Inhibitors of Fructose-1,6-bisphosphate Aldolase from Giardia Lamblia; A8B2U2; hit rate 0.71% among 290,000; Potency, µM (titrated, usually from 59.6 µM), usual class: inhibitors; purified Giardia FBPA; AID 2451, 2010; also: nearly all actives have a fitted effect of over 55% in size
Target sequence (A8B2U2 whole entry, looked up): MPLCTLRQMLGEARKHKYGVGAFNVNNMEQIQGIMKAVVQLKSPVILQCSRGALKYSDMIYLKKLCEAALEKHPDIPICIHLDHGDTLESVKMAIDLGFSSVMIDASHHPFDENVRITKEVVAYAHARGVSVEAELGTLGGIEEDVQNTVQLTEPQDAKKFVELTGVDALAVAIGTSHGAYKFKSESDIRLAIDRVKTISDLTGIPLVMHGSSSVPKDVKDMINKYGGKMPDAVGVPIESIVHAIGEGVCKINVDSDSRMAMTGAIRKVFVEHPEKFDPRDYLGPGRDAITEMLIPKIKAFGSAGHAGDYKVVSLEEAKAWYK
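40 nM FBPA preincubated 10 min at RT with compound (up to 57.5 uM final), then substrate plus GAPDH/TPI/NAD/arsenate coupling and diaphorase/resazurin added. Fluorescence read after 20 min at RT, 525/598 nm.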
Cycloheximide cs = Cycloheximide Counterscreen for Small Molecule Inhibitors of Shiga Toxin | cell reporter, cycloheximide protein synthesis inhibition counterscreen | max response, % | hit rate 12% among 300,000; in the data active = max response mostly above about 13%, no sharp cut-off; inactive = mostly below about 14%; also: read at 38.3 µM for the half of the compounds with a filed dose
TbPYK inhibitor = qHTS of Trypanosoma Brucei Inhibitors; hit rate 0.12% among 410,000; TbPYK enzyme, Kinase-Glo Plus ATP luminescence, 45 min; Potency, µM (highest dose often 76.8 µM), actives largely listed as inhibitors; also: nearly all actives have a fitted effect of over 50% in size
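Readout: single end-point luminescence (Kinase-Glo Plus, 10 min). Reaction conditions were TbPYK/substrate plus 130 uM ADP, 45 min at RT, pH 7.2 TEA buffer. No-enzyme wells served as controls, and data were normalized before concentration-response fitting.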
LmPK inh = qHTS Assay for Inhibitors of Leishmania Mexicana Pyruvate Kinase (LmPK). purified LmPK, Kinase-Glo ATP luminescence, 1 h. Potency, µM (top dose mostly 57.5 µM), actives largely listed as inhibitors. hit rate 0.37% among 290,000. AID 1721, 2009
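Kinase-Glo luminescence read after 1 h RT reaction of 0.1 nM LmPK with 0.5 mM PEP and 0.1 mM ADP. Activity scaled between uninhibited and enzyme-free controls.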
Sm TGR inh = qHTS Assay for the Inhibitors of Schistosoma Mansoni Peroxiredoxins. Schistosoma mansoni thioredoxin glutathione reductase (TGR), Q962Y6. Potency, µM (titrated, usually from 114 µM), hits mostly inhibitors. purified TGR, DTNB reduction, TNB absorbance 405 nm. hit rate 3% among 360,000. AID 485364, 2010; also: nearly all actives have a fitted effect of over 60% in size
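TGR 20 nM + NADPH 100 uM (dispensed conc.), cpd preinc 15 min RT; start with NADPH (500 uM addition) then DTNB (15 mM addition). Kinetic TNB absorbance, 405 nm filter. Four-parameter Hill fit across titration.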
Shiga toxin inh = A qHTS for Small Molecule Inhibitors of Shiga Toxin. inhibition, % at 38.7 µM. AID 2315, 2010. hit rate 9.2% among 290,000. Vero cells, Shiga toxin protein synthesis inhibition reporter; in the data active = inhibition mostly above about 28%, no sharp cut-off; inactive = mostly below about 43%
Numbers stand for hits; – = inactive; ? = inconclusive; · = no result given; ! = not active in a repeat; [ ] = dose if it differs, or a comment. Many of the other results were omitted from the sample, so hits are more common in it than they were. Unless noted, calls follow the shape of the dose curve; as a rule, active = well fitted curve in the direction sought with a large enough effect; inconclusive = small, poorly fitted or top-dose-only effect, or another doubt; inactive = no such curve, though single readings can be large; an effect the other way counts as inactive or inconclusive.

SMILES	Giardia FBPA inh	Cycloheximide cs	TbPYK inhibitor	LmPK inh	Sm TGR inh	Shiga toxin inh
O=C(Nc1ccc(F)cc1)C(=O)C1C(=O)Nc2ccccc21 (stereo not drawn)	–	–	–	–	–	55.2
COc1ccc(OC)c(Nc2nc(-c3sc(C)nc3C)cs2)c1	–	–	–	–	–	–
CC(C)c1ccc(C(=O)NCc2ccc(Cl)cc2)cc1	–	73.7	–	–	?	140.7
Cc1cccc(Nc2nc3c(s2)CCCC3)c1	–	68	–	–	–	122
Cc1csc(=Nc2ccccc2)n1C	–	21.8	–	–	–	–
O=C1C(=O)c2ccccc2C(O)=C1CCCCl	3.5µM	–	–	–	?	–
COc1cc(-c2nc(S(=O)(=O)c3ccc(Br)cc3)c(N3CCOCC3)o2)cc(OC)c1OC	·	·	–	·	–	·
CNCCCOc1cccc(OC(C)C)c1	–	19	–	–	–	141
Cc1cccc(C)c1Nc1c(-c2ccsc2)nc2cccc(C)n12	·	·	–	·	–	·
CCOC(=O)c1sc(N2N=C(C)C(N=Nc3cccc(C)c3)C2=O)nc1C (stereo not drawn)	–	–	–	–	–	–
N#Cc1cn(-c2ccccc2)nc1-c1ccc2c(c1)OCCO2	–	23.7	–	–	–	63.8
CCc1nn2c(=O)cc(COC(=O)c3ccccc3NC(=O)COc3ccc(F)cc3)nc2s1	·	·	–	·	–	·
Cc1cc(C)c2c(=O)n(CC(=O)NCCCN3CCOCC3)sc2n1	–	–	6.31µM	–	?	–
O=C1OC(Nc2ccc3c(c2)OCO3)c2ccccc21 (stereo not drawn)	–	–	?	–	8.9µM	–
CCOc1ccc2nc(SCc3ccc(F)cc3)sc2c1	–	37	–	–	–	36
COc1ccc(C2C(C(=O)c3ccco3)=C(O)C(=O)N2c2nnc(C)s2)cc1OC (stereo not drawn)	–	–	–	–	–	–
CCOc1ccc(N(CC(=O)Nc2ccc(Br)cc2)S(C)(=O)=O)cc1	–	30	–	–	–	54
COc1ccccc1-c1noc(CCC(=O)Nc2ccc(C)cc2C)n1	·	·	–	·	–	·
COc1ccc(NC(=O)NC2(C(=O)N3CCOCC3)CCCCC2)cc1	–	22	–	–	–	–
CCCCn1nc(C(=O)N[C@@H](CCSC)c2nc3ccccc3[nH]2)c2ccccc2c1=O	–	–	–	–	–	–
COc1ccc(C2=C3C(=O)OCC3Cc3ncn(Cc4ccccc4)c32)cc1 (stereo not drawn)	·	·	–	·	–	·
CC(C)C(NC(=O)C1(NC(=O)OCc2ccccc2)CCCC1)C(=O)O (stereo not drawn)	·	·	–	·	·	·
COc1ccc(N2CCN(C(=O)COC(=O)CCOc3ccc(C(C)(C)C)cc3)CC2)cc1	·	·	–	·	–	·
Cc1ccc(C(=O)Nc2ccc(Cl)cc2C(F)(F)F)c(Cl)c1	–	31	–	–	–	56
Cc1cc2c(c(C)nn2-c2ccccc2)c(=O)o1	–	–	–	–	?	–
SMILES	Giardia FBPA inh	Cycloheximide cs	TbPYK inhibitor	LmPK inh	Sm TGR inh	Shiga toxin inh
O=C(Nc1cc(Oc2ccc(Cl)cc2)cc([N+](=O)[O-])c1)c1ccco1	–	47	–	–	–	74
CC(=O)c1c(NC(=O)C(C)C)nc(C)nc1-c1ccccc1	–	–	–	–	–	–
NS(=O)(=O)c1ccc(NC(=O)CSc2nc3c(cnn3-c3ccccn3)c(=O)[nH]2)cc1	·	·	–	·	–	·
COc1ccccc1NC(=S)NNC(=O)c1ccncc1	–	–	–	–	–	–
Cc1ccccc1NC(=O)c1cccc(C(F)(F)F)c1	–	–	–	–	–	–
O=C(c1ccco1)N1CCC[C@@]2(CCN(c3cccc(-c4ccccc4)c3)C2)C1	–	·	–	·	·	·
O=C(N/N=C\c1cccc(Cl)c1)c1n[nH]c2c1CCCC2	–	58.6	–	–	–	78.4
COc1cc(CNC(=O)c2cccc(COc3ccc(Cl)cc3)c2)cc(OC)c1	–	52	–	–	–	113
CC(=O)OCC1OC(C#CC(C)(C)C)C=CC1OC(C)=O (stereo not drawn)	–[12.9 µM]	·	·	·	·	·
COc1ccc(/C(O)=C2/C(=O)C(=O)N(CCN(C)C)C2c2ccc(OC)c(OC)c2)c(C)c1 (stereo not drawn)	–	–	–	–	39.8µM	–
O=C(CCS(=O)(=O)c1ccccc1)N1CCCc2ccccc21	–	19	–	–	40µM	57
CCOC(=O)C1=C(COC(=O)CC(C)c2ccccc2)NC(=O)NC1C (stereo not drawn)	·	·	–	·	–	·
